The text below walks through data of PubChem BioAssay (NCATS).

Results filed as inconclusive are left out. Activity calls are given as the source filed them. Calls come from the whole dose curve; as a rule, active = well fitted curve in either direction with a large enough effect (not every such curve was filed as active); inconclusive = small, poorly fitted or top-dose-only effect, or another doubt; inactive = flat fitted curve, though single readings scatter.
% is set by controls: 0 for no effect and ±100 for the full control effect.

The first assay can be described thus: AP1 Signaling Pathway (AID 357). Particulars: ME-180 (cervical carcinoma) AP-1-bla reporter, EGF-induced, beta-lactamase ratio, 5 h; at 17.2 µM (top of the series) unless noted. In short, it runs like this: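 Cells are seeded overnight, exposed to compound titrations and an EC50 level of EGF for 5 hours at 37 °C, then loaded with CCF4 dye for 2.5 hours. Beta-lactamase activity under the AP-1 element is read as a blue/green ratio.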
Regarding `COc1ccccc1C(CC(=O)Nc1nccs1)c1ccco1` (stereo unspecified), the activity change, negative = inhibition was -11.9% (inactive).
For the molecule `Cn1c(=O)c2c(nc(Br)n2Cc2ccc3ccccc3c2)n(C)c1=O`, the activity change, negative = inhibition is -1.43% (inactive).
With `O=C(O)CC(NCc1ccco1)C(=O)OCCc1ccccc1` (stereo unspecified), the activity change, negative = inhibition is 2.29% (inactive).
Same read-out and setting: the figure for `CCSc1nnc(NC(=O)C(C)(C(F)(F)F)C(F)(F)F)s1` is -11.1% (inactive); for `COC(=O)COc1ccc(Oc2nc(SC)nc(N(C)C)n2)nn1` it is 4.25% (inactive).

The next assay in a line: NFAT Signaling Pathway (AID 444).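 Note: carbachol stimulus at about its EC50 of 1 µM final.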 Particulars: Jurkat NFAT-bla M1, carbachol, beta-lactamase ratio, 5 h; at 17.2 µM (top of the series) unless noted. In short, it runs like this: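 Read-out: CCF4 FRET ratio (460 nm/530 nm) after 1 h RT dye loading, used for %activity and AC50 from titration series. Cells: Jurkat NFAT-β-lactamase/M1 line, treated with compound plus 1 uM carbachol for 5 h, 37 °C.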
For the molecule `COc1ccc(C2CC(c3ccccc3)Nc3nc(N)nn32)cc1` (stereo unspecified), the activity change, negative = inhibition was -6.69% (inactive).
Turning to `CC1(C)Cc2c(c(-c3ccccc3)[nH]c(=O)c2C#N)CS1`, the activity change, negative = inhibition was 2.27% (inactive).
Regarding `O=C(NCCCn1ccnc1)c1cccnc1`, the activity change, negative = inhibition is -7.91% (inactive).
Same read-out and setting: to `COc1cc([C@@H]2[C@H]3CN(C)CC=C3C(C#N)=C(N)C2(C#N)C#N)cc2c1OCO2` belongs 9.82% (inactive).
For the molecule `CNC(=O)c1cc2ccccc2o1`, the activity change, negative = inhibition is -13.4% (inactive).
On the same count and under the same terms, to `CCOC(=O)c1[nH]c2ccccc2c1NC(=O)CCN1CCN(C(=O)OCC)CC1` belongs 1.86% (inactive).
Take `CC(=O)N1CCN(C2c3cccc4cccc(c34)C2NS(=O)(=O)c2ccccc2)CC1` (stereo unspecified): the activity change, negative = inhibition is -9.38% (inactive).
As to `Cc1c(NC(=O)c2ccc(=O)oc2)c(=O)n(-c2ccccc2)n1C`, the activity change, negative = inhibition is -22.5% (inactive).
With `CCOc1ccc(C2C(C(=O)c3ccc(C)o3)=C(O)C(=O)N2CCCN(CC)CC)cc1` (stereo unspecified), the activity change, negative = inhibition is 12.8% (inactive).
As to `COc1ccc(-c2c3c([nH]c(=S)c2C#N)CCC3)cc1`, the activity change, negative = inhibition was -5.23% (inactive).
As to `COc1ccc(OCC(=O)N2CCN(C(=O)c3cccc4ccccc34)CC2)cc1`, the activity change, negative = inhibition is 5.36% (inactive).
